High-throughput results: PubChem BioAssay, National Center for Advancing Translational Sciences (NCATS)
An excerpt weighted towards active compounds, which were near 10% of everything screened.
HP1b binding inh = blocks HP1-beta chromodomain binding to methylated histone tails; AlphaScreen HP1-beta / biotin-H3K9me3 peptide binding; P83916; 390,000 tested, 0.56% active; Potency, µM (highest dose often 114 µM), usual class: inhibitors; note: nearly all actives have a fitted effect of over 70% in size
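AlphaScreen: HP1-beta (50 nM) preformed 30 min with biotin-H3(1-18)K9me3 peptide (50 nM) in PBS pH 7.4, 0.01% Tween-20. Compound added for 30 min at RT, then streptavidin donor/nickel chelate acceptor beads (10 ug/mL) for 30 min.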
G9a block = inhibitors of human histone lysine methyltransferase G9a | G9a H3K9 monomethylation, AlphaScreen, 2 h | Potency, µM (titrated, usually from 102 µM), most hits filed as inhibitors | 350,000 tested, 8.8% active; note: nearly all actives have a fitted effect of over 75% in size
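Signal arises when biotinylated H3K9 peptide, once monomethylated, bridges streptavidin donor and antibody-captured acceptor beads. Enzyme at 20 nM was preincubated 15 min with test compounds; peptide 500 nM and SAM 20 uM then reacted for 2 h.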
CtBP-E1A blk = inhibitors of CtBP/E1A interaction; AlphaScreen GST-E1A/His-CtBP binding, 1536-well; hits give low values; activity change, % (no concentration beside the values); 340,000 tested, 0.49% active; in the data active = activity change below about -65%; inconclusive = mostly about -30% to -63%
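GST-E1A and His-tagged CtBP (125 nM each as 5X stock) were preincubated with pin-transferred compound for 2 h at 37 °C in the dark, then glutathione donor and nickel acceptor beads were added for 1 h before AlphaScreen reading.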
BAZ2B block = inhibitors of human BAZ2B bromodomain; Q9UIF8; AlphaScreen BAZ2B-H3K14Ac peptide displacement; Potency, µM (titrated, usually from 114 µM), hits mostly inhibitors; 360,000 tested, 4.4% active; note: nearly all actives have a fitted effect of over 60% in size
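In this displacement format the biotinylated H3(5-23) peptide acetylated at Lys14 serves as ligand at 50 nM, with BAZ2B at 50 nM in PBS pH 7.4 containing 0.01% Tween-20. Donor and acceptor beads are 10 ug/mL final.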
Six1-Eya2 blk = inhibitors of human Six1/Eya2 interaction | AlphaScreen GST-Six1/His-Eya2 binding, biochemical; hits give low values | activity change, % (test concentration not listed) | 360,000 tested, 0.56% active | Q15475+O00167; in the data active = activity change below about -65%; inconclusive = mostly about -30% to -63%
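Compounds are tested against tagged Six1 and Eya2 proteins bridged by glutathione donor and nickel acceptor beads; after a one-hour incubation at 37 °C without light, AlphaScreen emission is recorded.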
JMJD2A Tudor = JMJD2A Tudor domain (human) inhibition. O75164. AlphaScreen JMJD2A-Tudor / H3K4me3 peptide binding. Potency, µM (series often up to 114 µM), most hits filed as inhibitors. 390,000 tested, 4.4% active. AID 504339; note: nearly all actives have a fitted effect of over 50% in size
Of the large screens only hits and unclear results are named; the others gave an inactive call. Unless noted, calls come from the whole dose curve; as a rule, active = well fitted inhibition curve with a large enough effect; inconclusive = small, poorly fitted or top-dose-only effect; inactive = no such curve, though single readings can be large or run the other way.

O=C(O)c1ccccc1C(=O)NNc1ccc(Cl)cc1Cl	G9a block 2.8µM (no result: CtBP-E1A blk)
O=C(N/N=C/c1cc([N+](=O)[O-])ccc1O)C1CC1	Six1-Eya2 blk -85
Cc1sc(N/N=C/c2cc([N+](=O)[O-])ccc2O)nc1-c1ccccc1	JMJD2A Tudor 22µM (no result: CtBP-E1A blk)
S=c1[nH]nc(COc2ccc(Cl)cc2)n1C1CCCCC1	G9a block inconclusive
CC1(C)CC(=O)C(Sc2ccccc2)=C(O)C1	G9a block 45µM
Cn1c(=O)c(NC2CCCCC2)c2c3c(cccc31)C(=O)c1ccccc1-2	none (no result: G9a block)
CCN(CC)CCNC(=O)CCn1c(=O)c2cccn2c2cccnc21	none (no result: CtBP-E1A blk, Six1-Eya2 blk)
O=C(NC(=S)Nc1ccccn1)c1ccc([N+](=O)[O-])cc1	G9a block 79µM
COc1ccc(Nc2nc(Cl)nc(N3CCN(c4ccc(OC)cc4)CC3)n2)cc1	G9a block inconclusive, BAZ2B block 8.9µM (no result: HP1b binding inh, CtBP-E1A blk, Six1-Eya2 blk, JMJD2A Tudor)
COc1ccccc1CNC(=O)CNCCc1ccc(OC)c(OC)c1	HP1b binding inh inconclusive, BAZ2B block 50µM, JMJD2A Tudor 22µM (no result: G9a block)
Cc1ccc(CCNC(=O)c2cc3sccc3n2Cc2ccc(Cl)cc2)cc1	none (no result: CtBP-E1A blk, Six1-Eya2 blk)
Cc1cc(C)cc(OCC(=O)N(Cc2ccc(Cl)cc2)CC2CCCO2)c1 (stereo not given)	none (no result: CtBP-E1A blk, Six1-Eya2 blk)
CCOC(=O)c1c(NC(=O)CSc2nnnn2-c2ccccc2)sc2c1CC(C)(C)NC2(C)C	BAZ2B block 71µM, JMJD2A Tudor inconclusive (no result: G9a block)
O=C(COc1ccc(F)cc1)NCc1ccc2c(c1)CCN2C(=O)c1ccc(F)cc1	none (no result: CtBP-E1A blk, Six1-Eya2 blk)
COc1ccc(Cl)cc1NC(=O)Cn1c(=O)n(Cc2ccco2)c(=O)c2cccnc21	none (no result: CtBP-E1A blk, Six1-Eya2 blk)
CCOC(=O)c1[nH]c2ccccc2c1NC(=S)Nc1ccccc1	G9a block 44.7µM, BAZ2B block inconclusive
Cc1cc2c(n1-c1ccc(C(=O)NCC(C)c3ccccc3)cc1)CCCC2 (stereo not given)	none (no result: CtBP-E1A blk, Six1-Eya2 blk)
c1ccc(C2CSc3ccccc3N2)cc1 (stereo not given)	G9a block 8.9µM, BAZ2B block inconclusive, JMJD2A Tudor inconclusive (no result: CtBP-E1A blk)
NC1=NC(=O)C(CC(=O)Nc2ccc3c(c2)OCO3)S1 (stereo not given)	G9a block 50µM
Cc1cc(C)c2ccc(N)nc2c1O	G9a block inconclusive, CtBP-E1A blk inconclusive, Six1-Eya2 blk inconclusive
CCOc1ccc(NC(=O)N(Cc2cn(CC)c3ccccc23)C2CCCCCC2)cc1	G9a block inconclusive, JMJD2A Tudor inconclusive (no result: CtBP-E1A blk, BAZ2B block, Six1-Eya2 blk)
COc1ccc(Br)cc1/C=N/n1c(COc2ccccc2)n[nH]c1=S	G9a block 44.7µM
CCCCOc1cccc(C(=O)N(Cc2ccc(Cl)cc2)C2CCS(=O)(=O)C2)c1 (stereo not given)	none (no result: CtBP-E1A blk, Six1-Eya2 blk)
OC(C#CCCN1CCCCC1)(c1ccccc1)c1ccccc1	none (no result: G9a block)
C/C(N)=C(/C#N)C(=O)COC(=O)COc1ccc(Cl)cc1C	G9a block 50µM
CN(C)c1cc[n+](CC(=O)Nc2ccccc2C(F)(F)F)cc1	none
Cc1ccc(C2Cc3cc(O)c(O)cc3CN2)cc1 (stereo not given)	HP1b binding inh inconclusive, JMJD2A Tudor 8.9µM (no result: G9a block, BAZ2B block)
CC(C)Nc1nc(NC(C)C)nc(C(N)=O)n1	BAZ2B block 50µM
Cc1ccc2c(=O)cc(C(=O)Nc3ccc(S(=O)(=O)N4CCCCC4)cc3)oc2c1	none (no result: CtBP-E1A blk, Six1-Eya2 blk)
O=C(O)Cc1ccc(-n2cccc2)cc1	HP1b binding inh 25µM, G9a block 20µM, BAZ2B block 8.9µM, Six1-Eya2 blk inconclusive, JMJD2A Tudor 40µM
CCN(CC)C(=O)c1nn(-c2ccc(OC)cc2)c(=O)c2c(N)scc12	JMJD2A Tudor 56µM (no result: HP1b binding inh, G9a block, CtBP-E1A blk, BAZ2B block, Six1-Eya2 blk)
Oc1ccc(Cn2ccnc2)c2cccnc12	G9a block inconclusive, CtBP-E1A blk -95.1, BAZ2B block 0.708µM, Six1-Eya2 blk -82.8, JMJD2A Tudor 2µM
O=C(/C=C/c1cccs1)Nc1nc(-c2ccccc2)cs1	none
COc1ccc(N2CCN(C(=O)COC(=O)CNC(=O)c3ccc(C)cc3)CC2)cc1	G9a block 40µM
